# According to ChEMBL document CHEMBL1961873, “Compounds: GSK PKIS; Assays: Nanosyn kinase panel” (2012):
# Target: T1, Tyrosine-protein kinase ITK/TSK (Homo sapiens) (UniProt Q08881)
# T1 sequence (whole entry): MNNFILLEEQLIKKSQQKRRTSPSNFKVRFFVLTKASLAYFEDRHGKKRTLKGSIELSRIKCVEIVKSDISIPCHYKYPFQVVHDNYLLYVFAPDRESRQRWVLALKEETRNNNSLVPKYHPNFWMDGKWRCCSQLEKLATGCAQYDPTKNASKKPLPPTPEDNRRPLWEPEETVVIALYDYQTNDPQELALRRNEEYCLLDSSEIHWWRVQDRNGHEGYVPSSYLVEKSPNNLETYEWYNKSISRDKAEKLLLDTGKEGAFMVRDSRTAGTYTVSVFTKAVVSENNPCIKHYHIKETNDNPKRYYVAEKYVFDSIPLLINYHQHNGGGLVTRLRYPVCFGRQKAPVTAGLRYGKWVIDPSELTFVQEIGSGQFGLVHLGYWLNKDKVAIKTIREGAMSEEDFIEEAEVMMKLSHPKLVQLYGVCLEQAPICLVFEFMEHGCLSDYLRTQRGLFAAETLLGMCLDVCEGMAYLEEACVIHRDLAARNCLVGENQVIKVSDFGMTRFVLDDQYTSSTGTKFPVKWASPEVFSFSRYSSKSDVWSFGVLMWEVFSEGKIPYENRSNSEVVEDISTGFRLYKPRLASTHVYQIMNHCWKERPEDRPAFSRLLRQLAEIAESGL
# Settings: at 0.1 µM
# 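Further: mean percent inhibition of ITK from the GSK PKIS screen.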
row,Structure (SMILES),inhibition
1,N#Cc1c(NC(=O)c2cccc3ccccc23)sc2c1CCCC2,1.77%
2,CCn1c(-c2nonc2N)nc2cncc(C(=O)N3CCNCC3)c21,2.63%
3,NS(=O)(=O)c1cccc(-c2ccc3c(NC(=O)C4CC4)n[nH]c3c2)c1,-0.53%
4,CC1=C(C(=O)Nc2ccc3[nH]ncc3c2)C(c2ccc3ccccc3c2)CC(=O)N1 (centres undefined),2.6%
5,Cc1nnc(-c2ccc(C)c(-c3ccc(C(=O)Nc4cccc(C#N)c4)cc3)c2)o1,0.98%
6,Cc1nn(C)c2cc(N(C)c3ccnc(Nc4cccc(S(N)(=O)=O)c4)n3)ccc12,1.53%
7,CS(=O)(=O)CCN(CC#N)Cc1ccc(-c2ccc3ncnc(Nc4ccc(OCc5cccc(F)c5)c(Cl)c4)c3c2)o1,-2.61%
8,NC(=O)c1cccc(Nc2nccc(Nc3cccc4[nH]ncc34)n2)c1,-0.33%
9,COc1cc2ncn(-c3cc(OCc4ccccc4Cl)c(C(N)=O)s3)c2cc1OC,0.4%
10,Cc1cccc(-c2n[nH]cc2-c2ccc3ncccc3n2)n1,0.38%
11,CCn1c(-c2nonc2N)nc2ccncc21,0.26%
12,COc1cc2ncn(-c3cc(OCc4ccccc4C(F)(F)F)c(C(N)=O)s3)c2cc1OC,-3.84%
13,NCc1ccc(-c2nc(-c3ccc(Cl)c(O)c3)c(-c3ccncc3)[nH]2)cc1,0.2%
14,CCN1CCC(CC(=O)Nc2n[nH]c3nc(-c4cccs4)c(Br)cc23)CC1,-0.21%
15,Nc1nc(-c2ccc3c(c2)C(=Cc2cc(Br)c(O)c(Br)c2)C(=O)N3)cs1,0.01%
16,COc1ccc(-c2nn3ncccc3c2-c2ccnc(Nc3ccc(Cl)c(C(F)(F)F)c3)n2)cc1,0.94%
17,COc1ccc(COc2ccc(Cc3cnc(N)nc3N)cc2OC)cc1,1.47%

row,Structure (SMILES),inhibition
1,[O-][S+]1CCN(Cc2ccc(-c3ccc4ncnc(Nc5ccc(OCc6ccccc6)c(F)c5)c4c3)o2)CC1,1.08%
2,CC(C)=Cc1cccc2c1/C(=N/Nc1ccc(S(N)(=O)=O)cc1)C(=O)N2,0.64%
3,Nc1ncnc2occ(-c3ccc(NC(=O)Nc4cc(C(F)(F)F)cc(C(F)(F)F)c4)cc3)c12,1.65%
4,COc1cc(C)c(NC(=O)CN(C)C)cc1Nc1nc(Nc2cccc(F)c2C(N)=O)c2cc[nH]c2n1,1.36%
5,COC(=O)Nc1nc2cc(Oc3ccc(NC(=O)Nc4cccc(C(=O)O)c4)cc3)ccc2[nH]1,-2.99%
6,CS(=O)(=O)Nc1ccc(N/C=C2\C(=O)Nc3ccccc32)cc1,-0.24%
7,CC(=O)Nc1cccc(C#Cc2cncnc2Nc2ccc(OCc3cccc(F)c3)c(Cl)c2)n1,-0.1%
8,CN(C)c1cc2c(Nc3ccc4nc(Cc5ccccc5)[nH]c4c3)ncnc2cn1,1.45%
9,COc1ccc(-c2ccncc2)cc1C(N)=O,1.95%
10,O=C(Nc1n[nH]c2nc(-c3ccco3)c(Br)cc12)C1CC1,3.8%
11,CS(=O)(=O)CCNCc1ccc(-c2ccc3ncnc(Nc4ccc(OCc5cccc(F)c5)c(C(F)(F)F)c4)c3c2)o1,1.12%
12,CCn1c(-c2nonc2N)nc2c(C#CC(C)(C)O)nc(CN3CCCC3)cc21,0.22%
13,CCn1c(-c2nonc2N)nc2c(N3CCCC3)nccc21,0.23%
14,CCc1cccc(NC(=O)Nc2ccc(Oc3ccc4nc(NC(=O)OC)[nH]c4c3)cc2)c1,0.3%
15,O=C1Nc2ccc(C(=O)c3ccco3)cc2C1=Cc1cc(Cl)c(O)c(Cl)c1,1.31%
16,CS(=O)(=O)CCNCc1nc(-c2ccc3ncnc(Nc4ccc(F)c(Cl)c4)c3c2)cs1,1.06%
17,Fc1cccc(COc2ccc(Nc3ncnc4cc(-c5ccc[nH]5)sc34)cc2Cl)c1,-2.3%
